Reference: PubChem BioAssay (NCI)
Compounds without any hit were thinned out: in the full panel of roughly 83,000, 20% have a hit.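 Note: values are percent growth. 100 is the growth of untreated cells, values between 100 and 0 indicate rising inhibition; between -100 and 0 indicates cell death.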 Activity calls are given as the source filed them. The calls were made as follows: active = growth percent below 10; inactive = the rest.

Experiments:
Test in all cases: NCI-60 one-dose screen, 48 h (100 = growth as untreated, 0 = no growth, -100 = all killed)
Conditions in all cases: 10 µM unless noted
[1] = test system: SR leukemia
[2] = test system: RPMI-8226 leukemia
[3] = test system: OVCAR-8 ovarian
[4] = test system: OVCAR-5 ovarian
[5] = test system: OVCAR-4 ovarian
[6] = test system: SK-OV-3 ovarian
[7] = test system: IGROV1 ovarian
[8] = test system: OVCAR-3 ovarian
[9] = test system: HS 578T breast
[10] = test system: NCI/ADR-RES ovarian

Measured: growth

COc1ccc(-c2nc3ccc(-c4nnc(SCc5ccccc5)o4)cc3[nH]2)cc1OC
active: [3] 6.86% | [5] -45.4% | [9] 2.46% | [10] 7.16%
inactive: [1] 56.3% | [2] 44.5% | [4] 34.2% | [6] 62.9% | [7] 42.8% | [8] 10.7%

CN(C(=O)CN1C(=O)/C(=C/c2ccco2)SC1=S)C1CCS(=O)(=O)C1 (stereo not given)
inactive: [1] 84.8% | [2] 98% | [3] 96% | [4] 111% | [5] 106% | [6] 91.3% | [7] 116% | [8] 99.9% | [9] 111% | [10] 96.4%

Clc1ccc(Nc2nnc(-c3c[nH]c4ccccc34)o2)cc1
inactive: [1] 49.6% | [2] 28.6% | [3] 86.1% | [4] 101% | [5] 78.6% | [6] 72.2% | [7] 47.3% | [8] 102% | [9] 82.5% | [10] 50.7%

COc1ccc(SC2c3cc(OC)ccc3Oc3nc(N)c(C#N)c(N)c32)cc1 (stereo not given)
inactive: [1] 29.5% | [2] 56.3% | [3] 87% | [4] 123% | [5] 105% | [6] 113% | [7] 21.9% | [8] 98.4% | [9] 81% | [10] 91.1%

COc1ccc(-c2cc(C(=O)N=Nc3c(O)[nH]c4ccc(Cl)cc34)c3ccccc3n2)cc1
inactive: [1] 53.1% | [2] 102% | [3] 22.1% | [4] 42.5% | [5] 23.7% | [6] 78.1% | [8] 44.2% | [9] 77.6% | [10] 28.7%
active: [7] -18.8%

COc1ccc(NC(=O)CSc2nnc(-c3ccc(-c4nc5ccccc5[nH]4)cc3)o2)cc1
inactive: [1] 35.3% | [2] 18.4% | [4] 55.4% | [5] 38.3% | [6] 98.2% | [7] 35.6% | [8] 41.4% | [9] 45% | [10] 50.1%
active: [3] -24.6%

CCC(=O)c1c2c(c3ccc4c5ccccc5ccc4n13)C(=O)c1ccccc1C2=O
inactive: [1] 71.8% | [2] 95.8% | [3] 96.1% | [4] 122% | [5] 88.2% | [6] 105% | [7] 75.6% | [8] 75.9% | [9] 96.7% | [10] 90.8%

Fc1ccc(N2CC(Cn3c(C(F)(F)F)cc4c(Cl)ncnc43)C2)c(F)c1
inactive: [2] 24.2% | [4] 107% | [6] 100% | [9] 55.1% | [10] 11.4%
active: [1] -60.9% | [3] -87.6% | [5] -27.1% | [7] -95.7% | [8] -66.2%

O=C(CSc1nnc(-c2ccc(-c3nc4ccc(Cl)cc4[nH]3)cc2)o1)Nc1ccccc1
inactive: [1] 10.9% | [2] 45.6% | [4] 49.9% | [5] 37.9% | [6] 66.3% | [7] 70.8% | [8] 43.4% | [9] 40.6% | [10] 31.7%
active: [3] -44.3%

C[C@H](NC(=O)c1ccc2c(-c3ccc(C(F)(F)F)cc3)cccc2c1)c1ccccn1
inactive: [1] 33.3% | [2] 21.4% | [3] 44.7% | [4] 75.2% | [5] 42% | [6] 64% | [7] 55.8% | [8] 45.6% | [9] 53.2% | [10] 32.5%

Cn1cc(-c2cc(N)n3nc(-c4c[nH]c5ccccc45)cc3n2)c2cc(Br)ccc21
inactive: [1] 13.6%
active: [2] -9.12% | [3] -63.7% | [4] -57.1% | [5] -40.6% | [6] -60% | [7] -70.6% | [8] -48% | [9] -29.9% | [10] -18.4%

O=C(CSc1nnc(-c2ccc(-c3nc4ccc(Cl)cc4[nH]3)cc2)o1)Nc1ccc(Cl)cc1
inactive: [4] 49.3% | [5] 19.1% | [6] 81.1% | [7] 51.2% | [9] 14.1% | [10] 11.4%
active: [1] 0.703% | [2] 8.59% | [3] -31.3% | [8] 5.34%

O=C1/C(=C/C=C/c2ccco2)SC(=S)N1CC(=S)C1C=CS(=O)(=O)C1 (stereo not given)
inactive: [1] 39% | [2] 63.9% | [3] 97.1% | [4] 100% | [5] 96.1% | [6] 105% | [7] 92.7% | [8] 65.9% | [9] 109% | [10] 95.8%

O=C(N/N=C/c1ccc(Br)o1)c1[nH]c2ccc(Br)cc2c1-c1ccccc1
active: [1] 5.02% | [3] -35.9% | [4] -21.8% | [5] -17.2% | [7] 5.42% | [8] -28.6% | [9] -4.62% | [10] -41.6%
inactive: [2] 10.6% | [6] 22%

CC1=C(C(=O)Nc2ccccc2)C(c2cccc(Cl)c2Cl)n2c(nc3ccccc32)N1 (stereo not given)
inactive: [2] 37% | [3] 66.6% | [4] 82.8% | [5] 49.4% | [6] 84.3% | [7] 54.9% | [8] 42.2% | [9] 66% | [10] 46.3%
active: [1] 6.58%

COC(=O)c1c(C(=O)OC)c2ccc3c4ccccc4ccc3n2c1C(=O)C(C)Br (stereo not given)
active: [1] 3.43% | [2] 3.26%
inactive: [3] 15.6% | [4] 75.7% | [5] 41.4% | [6] 81.9% | [7] 42.2% | [8] 16.7% | [9] 65.6% | [10] 37.5%
